Sampled rows, rich in hits. Any-hit rate of the full collection: about 10%.
JMJD2A Tudor: qHTS Assay for Inhibitors of JMJD2A-Tudor Domain | Lysine-specific demethylase 4A (Homo sapiens), O75164 | AlphaScreen JMJD2A-Tudor / H3K4me3 peptide binding | Potency, µM (titrated, usually from 114 µM), for the others: top-dose activity change, negative = inhibition, hits mostly inhibitors | 4.4% of 390,000 active; further: on the % scale 0 is the no-effect control and ±100 the full control effect; nearly all actives have a fitted effect of over 50% in size
BAZ2B block: qHTS Assay for Inhibitors of BAZ2B; 4.4% of 360,000 active; Potency, µM (titrated, usually from 114 µM), for the others: at the top dose activity change, negative = inhibition, most hits filed as inhibitors; Bromodomain adjacent to zinc finger domain protein 2B (Homo sapiens), Q9UIF8; AlphaScreen BAZ2B-H3K14Ac peptide displacement; further: on the % scale 0 is the no-effect control and ±100 the full control effect; nearly all actives have a fitted effect of over 60% in size
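Multi-concentration screen (max 110 uM) measuring displacement of acetylated histone H3 peptide from BAZ2B by AlphaScreen, using 50 nM protein, 50 nM peptide and 10 ug/mL streptavidin donor plus Ni-chelate acceptor beads.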
GLS inh: qHTS for Inhibitors of Glutaminase (GLS); Potency, µM (highest dose often 45.5 µM), without a hit: at the top dose activity change, negative = inhibition, hits mostly inhibitors; AID 624170, 2012; GLS enzymatic activity, qHTS titration; 0.21% of 410,000 active; further: on the % scale 0 is the no-effect control and ±100 the full control effect
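Assay buffer: 45 mM KH2PO4 pH 8.2, 0.02% Tween-20. hKGA acts on L-glutamine (1 mM solution added); product glutamate is reported by an oxidase/peroxidase Amplex Red coupling, with fluorescence taken at baseline and 30 min.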
L3MBTL1 inh: qHTS Assay for the Inhibitors of L3MBTL1. Lethal(3)malignant brain tumor-like protein 1 (Homo sapiens), Q9Y468. 0.66% of 230,000 active. AID 485360, 2010. AlphaScreen L3MBTL1–H3K9me1 peptide binding. Potency, µM (series often up to 57.1 µM), for inactives: at the highest dose activity, negative = inhibition, actives largely listed as inhibitors; further: on the % scale 0 is the no-effect control and ±100 the full control effect; nearly all actives have a fitted effect of over 60% in size
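AlphaScreen assay: L3MBTL1 (50 nM final) was preincubated 30 min at room temperature with biotinylated H3(1-15)K9me1 peptide (75 nM final), then 30 min with library compounds; streptavidin donor and nickel chelate acceptor beads (10 ug/mL final) added, 30 min dark.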
HP1b binding inh: HTS for Inhibitors of HP1-beta Chromodomain Interactions with Methylated Histone Tails | Chromobox protein homolog 1 (Homo sapiens), P83916 | AlphaScreen HP1-beta / biotin-H3K9me3 peptide binding | Potency, µM (highest dose often 114 µM), for the others: at the top dose activity change, negative = inhibition, most hits filed as inhibitors | 0.56% of 390,000 active | AID 540317, 2011; further: nearly all actives have a fitted effect of over 70% in size
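Compound inhibition of the preformed complex between 50 nM HP1-beta and 50 nM biotinylated H3K9me3 peptide was read by AlphaScreen. Buffer was PBS pH 7.4 with 0.01% Tween-20. Incubations ran 30 min at room temperature, with 10 ug/mL donor/acceptor beads.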
G9a inh: qHTS Assay for Inhibitors of Histone Lysine Methyltransferase G9a | Potency, µM (series often up to 102 µM), for the others: at the highest dose activity, negative = inhibition, actives largely listed as inhibitors | AID 504332, 2011 | 8.8% of 350,000 active | G9a H3K9 monomethylation, AlphaScreen, 2 h | Histone-lysine N-methyltransferase EHMT2 (Homo sapiens), Q96KQ7; further: on the % scale 0 is the no-effect control and ±100 the full control effect; nearly all actives have a fitted effect of over 75% in size
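Using a bead-based AlphaScreen, monomethylated H3K9 product from 2 h room-temperature reactions (G9a 20 nM, peptide 500 nM, SAM 20 uM) was detected with 0.5 ug/mL rabbit anti-H3K9me1 antibody.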
* = called active by the depositor; ? = inconclusive; / = no result given; ! = not active in a repeat; [ ] = dose if it differs, or a comment. The call rests on the fitted dose curve; in most records, active means well fitted curve in the direction sought with a large enough effect; inconclusive means small, poorly fitted or top-dose-only effect, or another doubt; inactive means no such curve, though single readings can be large; an effect the other way counts as inactive or inconclusive. Potency means the concentration at half of the fitted maximal effect.

SMILES | JMJD2A Tudor | BAZ2B block | GLS inh | L3MBTL1 inh | HP1b binding inh | G9a inh
Cc1cc(-c2n[nH]c(=S)o2)c(C)n1-c1ccccc1 | ? | ? | 9% | -16% | -12% | 4µM*
CCOC(=O)c1ccc(NC(=O)C2=C(C)C(=O)OC23CCN(C(C)C)CC3)cc1 | -17% | 2% | 7% | / | 19% | 8%[59 µM]
Cc1ccc(N(C)C(=O)C2CCN(S(=O)(=O)c3cn(C)cn3)CC2)cc1 | 1% | -32% | -12% | / | 6% | -2%[59 µM]
CCCn1c(-c2nonc2N)nc2ccccc21 | 14%[57.1 µM] | 10% | 10% | 6% | 35% | 2%[59 µM]
CC1(C)CC(=O)C(=CN2CCOCC2)C(=O)C1 | 1% | -34% | 19% | ? | 48% | 35µM*
CCN(CC)Cc1cc(C(=O)O)c(C)o1 | -3% | -11% | 3% | 0% | 52% | 0%
O=C(CSc1ccc2nnc(-c3ccncc3)n2n1)Nc1ccc2c(c1)OCO2 | -30% | -2% | 5% | / | 45% | 32µM*
C=CCn1c(-c2csc3c2CCC(C)C3)n[nH]c1=S (configuration not stated) | ? | -35% | 11% | -4% | 6% | 1.4µM*
CS(=O)(=O)c1ccc(C(=O)Nc2ccc(N3CCCC3)cc2)c(Cl)c1 | -17% | -12% | 3% | -20% | -10% | 10µM*
COc1cc(CC2COC(c3ccc(O)c(OC)c3)C2COC(C)=O)ccc1O (configuration not stated) | 50µM* | 40µM* | 11µM* | / | ? | ?
Cc1nn(C)c2c1c(-c1ccccc1)cc(=O)n2C(C)C(=O)NCCc1ccc(Cl)cc1 (configuration not stated) | -19% | -12% | -5% | / | -22% | 8%[59 µM]
Fc1ccc(-n2c(CN3CCCCC3)n[nH]c2=S)cc1 | ? | -11% | -16% | -5% | 41% | 45µM*
COc1ccc(-n2c(CCC(=O)O)ccc2-c2ccc(F)cc2)c(OC)c1 | ? | -27% | 12% | / | 5% | 40µM*
O=C(O)C1Cc2[nH]cnc2C(c2cccc([N+](=O)[O-])c2)N1 (configuration not stated) | -12% | ? | -10% | -4% | 40% | 10%
CC(=O)c1c(C)[nH]c(C(=O)OCC(=O)c2ccc(C)s2)c1C | -15% | 56µM* | 6% | -3% | 11% | -3%[2.33 µM]
O=C(NC(=S)Nc1ccc(S(=O)(=O)Nc2ncccn2)cc1)c1ccc(Br)cc1 | -33% | -7% | -18% | 10% | ? | 50µM*
Cc1ccc(CN(Cc2ccco2)C(=O)c2ccc(OCC(C)C)cc2)cc1 | 28% | 2% | -15% | / | 59% | 17%[59 µM]
CCN(CC)c1ccc(/C=N/OCC(=O)N2CCCc3ccccc32)cc1 | ? | ? | 7% | -14% | ? | 40µM*
CCOc1cc(CNCCN2CCOCC2)ccc1OCc1ccccc1Cl | -18% | -18% | 5% | 29% | 12% | 50µM*
CCOc1ccc(-n2nc(CO)c(C(=O)NCc3cccc(OC)c3)n2)cc1 | -14% | 10% | 0% | / | 5% | 13%[59 µM]
Nc1c(C(=O)NCc2ccc(Cl)cc2)sc2nc3c(c(C(F)(F)F)c12)CCC3 | 21% | 4% | 1% | 11% | 72% | 45µM*
COc1ccc(OC)c(C(O)c2coc3ccc(O)c(CN(C)C)c23)c1 (configuration not stated) | -20% | -20% | 10% | / | 22% | ?
N#Cc1nc(-c2ccc(OCc3ccc(Cl)cc3)cc2)oc1N1CCCCCC1 | -17%[57.1 µM] | / | / | / | -26%[57 µM] | /
COc1ccc(-c2nsc(SCC(=O)Nc3cc(C)on3)n2)cc1 | ? | 4% | 10% | -12% | ? | 3.5µM*
Cc1ccc(N(Cc2cccs2)C(=O)c2ccco2)cc1 | 0% | -4% | 0% | / | 64% | -7%[59 µM]
Cc1cccc(OCC(=O)Nc2ccc3c(c2)nc(CN2CCCCC2)n3C)c1 | 89µM*! | ? | 18% | / | 31% | 32µM*
